Compounds with a hit are over-represented: about 1.8% of the library has one in this group of screens.
NRP1-CendR mod: modulators of CendR peptide binding to human neuropilin-1; inhibition, % at 25 µM; FAM-RPARPAR peptide binding to NRP-1, fluorescence polarization; 360,000 tested, 0.85% active; O14786;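 active = inhibition or corrected inhibition above about 18%, plus a signal ratio from 0.5 to 1.5, limit read from the data, passing the limit was not always enough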
ABCB6 inh 2: blocks the human ABCB6 transporter | Q9NP58 | K562-ABCB6 porphyrin accumulation, flow cytometry, 1 h; active compounds read low | fluorescence ratio to DMSO, % at 10 µM | 360,000 tested, 0.19% active | AID 602162;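 active = fluorescence ratio to DMSO below 75%, the collection mean minus 3 SD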;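 note: signal is porphyrin accumulated inside mitochondria; 100% equals median channel fluorescence of DMSO control wells; lower ratio means ABCB6 inhibition with less porphyrin fluorescence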
Target sequence (Q9NP58 whole entry, looked up): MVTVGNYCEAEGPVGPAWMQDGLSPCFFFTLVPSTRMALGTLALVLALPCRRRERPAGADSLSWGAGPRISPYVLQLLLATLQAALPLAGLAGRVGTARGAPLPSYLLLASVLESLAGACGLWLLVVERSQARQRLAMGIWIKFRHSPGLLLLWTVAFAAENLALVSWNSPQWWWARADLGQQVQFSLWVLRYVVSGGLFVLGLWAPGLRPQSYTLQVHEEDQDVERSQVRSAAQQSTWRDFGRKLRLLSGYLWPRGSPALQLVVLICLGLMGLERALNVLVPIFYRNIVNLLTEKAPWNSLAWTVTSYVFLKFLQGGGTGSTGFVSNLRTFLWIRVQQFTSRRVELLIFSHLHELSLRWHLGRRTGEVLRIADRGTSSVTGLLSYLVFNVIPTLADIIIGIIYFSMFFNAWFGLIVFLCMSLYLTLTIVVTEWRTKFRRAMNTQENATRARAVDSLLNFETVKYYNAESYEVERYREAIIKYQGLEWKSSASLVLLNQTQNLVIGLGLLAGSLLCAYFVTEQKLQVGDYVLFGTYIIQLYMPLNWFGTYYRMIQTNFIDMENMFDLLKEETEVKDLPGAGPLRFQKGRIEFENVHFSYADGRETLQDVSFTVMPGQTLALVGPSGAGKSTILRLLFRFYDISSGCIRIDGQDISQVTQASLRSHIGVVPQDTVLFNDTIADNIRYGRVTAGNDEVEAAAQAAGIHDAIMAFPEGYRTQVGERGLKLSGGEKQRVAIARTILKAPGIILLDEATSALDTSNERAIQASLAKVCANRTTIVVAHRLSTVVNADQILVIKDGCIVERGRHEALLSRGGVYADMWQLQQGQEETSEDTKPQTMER
GSIS activator: primary screen for activators of insulin secretion dependent on glucose, INS-1E cells, GLuc reporter luminescence | INS-1E GLuc reporter insulin secretion, 2-3 h | activation, % at 16.6 µM | 370,000 tested, 0.61% active;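 active = lowest replicate activation of at least 40%, so every replicate reaches that level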;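 note: 0% = median of neutral control wells and 100% = median of IBMX positive control wells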
ARNT TACC3 PPI: disruptors of human ARNT/TACC3 interaction. Q9Y6A5. AlphaScreen His-ARNT PAS-B/GST-TACC3 binding, luminescence; TACC3 fragment carries E629A point mutation. inhibition, % at 9.99 µM. 390,000 tested, 0.66% active. AID 623870;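 active = mean inhibition of replicates at least 50% and at least half of replicates each reaching 50%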;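 note: 0% = complete ARNT plus TACC3 wells and 100% = ARNT alone without TACC3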
hiPSC survival: enhancers of human iPSC single-cell survival; 360,000 tested, 0.044% active; AID 602274; survival enhancement, % at 20 µM; hiPSC single-cell survival, ATPlite luminescence; 100% = ROCK inhibitor wells, 0% = DMSO; in the data active = survival enhancement above about 18%;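 note: cells exposed to compounds for 16 hours before the ATP read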
Active calls of the source: *; / = not tested or not shown; ! = not active in a repeat.

SMILES | NRP1-CendR mod | ABCB6 inh 2 | GSIS activator | ARNT TACC3 PPI | hiPSC survival
Oc1ccc(-c2onc(C(F)(F)F)c2-c2cscn2)c(O)c1 | 2.3 | 118.0 | / | 1.5 | 19.6*
Cc1[nH]c(=O)[nH]c(=O)c1/C=N/NC(=O)[C@@H](N)CC(C)C | 6.6 | 95.0 | -2.2 | 65.1* | 0.6
Cc1cc(NC(=O)Nc2cc(Cl)ccc2C)no1 | 19.5* | 96.0 | 8.1 | -10.5 | 0.1
Cc1cc(C)c2c(C)nn(C3CCCCC3)c2n1 | 6.1 | 94.0 | 71.0* | -1.0 | -0.2
CCCCCc1cc(=O)oc2c(C(CCN3CCCCC3)c3ccc(OC)cc3)c(OC)cc(OC)c12 (centres undefined) | 26.4* | 89.0 | / | 14.3 | -3.8
CCN(CC)c1ccc(/C=N/NC(=O)c2ccco2)c(O)c1 | -58.3 | 108.0 | -9.8 | 73.8* | -0.4
C[C@H](NC(=O)[C@@H]1N[C@@H]2c3ccc(C4=CCCCC4)c(=O)n3C[C@@H]2[C@H]1CO)c1ccccc1 | / | / | -3.6 | -3.8 | /
CN(C)CCOC(=O)C1(c2ccccc2)CCOCC1 | 24.4*! | 95.0 | 8.3 | 0.1 | -1.8
O=C1c2ccccc2C(=O)c2[nH]cnc21 | 18.2* | 96.0 | -0.7 | 11.9 | 0.0
O=C(N[C@@H]1CC[C@@H](CCn2cc(C3CCCC3)nn2)O[C@H]1CO)c1cccnc1 | / | / | 0.5 | / | /
O=C(O)c1ncn(Cc2ccc(Br)cc2)c1C(=O)O | -9.5 | 95.0 | 8.1 | 46.0* | -1.0
O=C1C=C(c2ccc3c(c2)OCO3)C[C@@H](c2ccc3c(c2)OCO3)C1 | 0.1 | 99.0 | 6.0 | 2.1 | -1.4
Cc1ccc(NC2CCCN(C(=O)c3ccc4nccnc4c3)C2)cc1C (centres undefined) | 43.3* | 96.0 | 3.2 | -4.2 | -0.4
Cc1ccc(C(=O)Nc2cccc(C(=O)N/N=C/c3ccc(F)cc3)c2)cc1 | 4.4 | 93.0 | 101.2* | -19.9 | 0.4
CCC1(O)C(=O)OCc2c1cc1n(c2=O)Cc2cc3cc(O)ccc3nc2-1 (centres undefined) | 45.3* | 101.0 | -6.2 | -9.4 | -4.7
Cc1ccc(S(=O)(=O)N2CCN(C(=O)CN3CCOCC3)C2c2ccccc2)cc1 (centres undefined) | 1.6 | 105.0 | -11.4 | 23.5 | -2.3
O=C(O)c1cccc(NC(=O)C2C3C=CC(C3)C2C(=O)O)c1 (centres undefined) | -20.0 | 97.0 | 4.2 | -8.1 | 5.9
CNC(=S)N/N=C/c1ccc(-c2cccc(C(=O)O)c2)o1 | -27.4 | 106.0 | 8.1 | 6.9 | 0.2
Oc1ccc(/C=N/NC(=S)Nc2cccnc2)c(O)c1 | 2.5 | 98.0 | -4.8 | 64.8* | -1.1
O=C1C=C(c2c(O)ccc3ccccc23)c2ccccc2C1=O | 8.6 | 129.0 | 40.8* | 34.2 | -3.4
COc1cccc(NC(=O)COc2ccc3c(c2)CCC3)c1 | 6.1 | 99.0 | -11.5 | -5.8 | -1.3
CCN(CC)c1ccc(/C=N/NC(=O)Cc2cccs2)c(O)c1 | -16.7 | 94.0 | -11.9 | 32.1* | -1.2
O=c1c(Cl)c(Cl)cnn1Cc1nnc(-c2ccccc2Br)o1 | -1.3 | 102.0 | 19.2 | -4.2 | 25.6*
C[C@H]1CCCCO[C@@H](CN(C)S(=O)(=O)c2ccccc2)[C@@H](C)CN([C@@H](C)CO)C(=O)c2cc(NS(C)(=O)=O)ccc2O1 | / | / | -4.3 | -4.3 | /
CC(C(=O)OCC(=O)Nc1ccc2c(c1)OCO2)N1C(=O)c2ccccc2C1=O (centres undefined) | 21.7* | 89.0 | / | 2.3 | -0.5
SMILES | NRP1-CendR mod | ABCB6 inh 2 | GSIS activator | ARNT TACC3 PPI | hiPSC survival
COc1ccc(C2=NN(c3ccc(C(=O)O)cc3)C(c3ccc(OC)c(OC)c3)C2)cc1 (centres undefined) | 11.1 | 96.0 | 53.1* | / | -0.3
Cc1ncc(CO)c(/C=N/NC(=S)Nc2ccc(F)cc2)c1O | -19.1 | 98.0 | -7.7 | 53.8* | 0.3
Cc1noc(C)c1S(=O)(=O)Nc1ccc2c(c1)C(=O)N([C@H](C)CO)C[C@@H](C)[C@@H](CN(C)Cc1ccc(C(=O)Nc3ccccc3N)cc1)O2 | / | / | 24.7 | 0.4 | /
CCCC(=O)N1CC2(CN(C(C)=O)C2)c2c(n(C)c3cc(OC)ccc23)[C@H]1CO | / | / | 44.4 | / | /
CCOC(=O)Nc1ccc2c(c1)Sc1ccccc1N2C(=O)CCN1CCOCC1 | -4.7 | 204.0 | 107.3* | 8.0 | -1.9
O=C(N/N=C/c1c(O)n(Cc2ccco2)c(=O)[nH]c1=O)c1ccccc1 | -56.3 | 99.0 | / | 62.5* | -0.6
CN(C)CCCNC(=O)C[C@H]1CC[C@H]2[C@@H](COC[C@@H](O)CN2CC2CCCCC2)O1 | / | / | 5.9 | / | /
C[C@H](CO)N1C[C@H](C)[C@H](CN(C)C(=O)Nc2ccc(F)cc2)Oc2c(NC(=O)Nc3cccc4ccccc34)cccc2C1=O | / | / | -24.7 | -1.5 | /
CCS(=O)(=O)N1CCCCN2[C@@H](CO)[C@@H](c3ccc(-c4ccccc4C)cc3)[C@@H]2C1 | / | / | -20.2 | 4.2 | /
COc1ccc(Cn2c(=O)sc3ccccc32)cc1 | 30.7* | 104.0 | / | 32.6 | -1.5
Fc1ccc(Nc2nnc(-c3ccncc3)s2)cc1Cl | 35.2* | 100.0 | -0.7 | / | 1.4
COCCNC(=O)C[C@@H]1CC[C@@H]2[C@@H](COc3ccc(NC(=O)Nc4ccccc4)cc3C(=O)N2C)O1 | / | / | / | 7.7 | /
CCCCC(=O)N(C)c1c(CC)nc2c(OCc3ccccc3C)cccn12 | 21.8* | 96.0 | -25.6 | / | 6.8
CO[C@@H]1CN(C)C(=O)c2cc(NC(=O)C3CC3)ccc2OC[C@@H](C)N(Cc2ccc(F)cc2)C[C@H]1C | / | / | -3.1 | -7.0 | /
O=C(CN(c1cccc(Br)c1)S(=O)(=O)c1ccccc1)N/N=C/c1cc([N+](=O)[O-])ccc1O | 49.7* | 103.0 | -9.0 | 30.1 | 0.4
O=[N+]([O-])c1cnn2cc(Br)cnc12 | -6.2 | 88.0 | 45.3* | -2.4 | -0.9
COC(=O)N(C)C[C@@H]1OCc2cn(nn2)CCCC(=O)N([C@@H](C)CO)C[C@@H]1C | / | / | 3.5 | / | /
O=[N+]([O-])c1ccc2nc(NCCCO)nc(-c3ccccc3)c2c1 | 5.7 | 103.0 | 22.2 | 15.8 | 0.0
COc1ccc(-c2nc(CS(=O)CC(=O)NC(C)CCc3ccccc3)c(C)o2)cc1OC (centres undefined) | 5.2 | 103.0 | 49.3* | -3.0 | 0.1
CCCCC(=O)Nc1nnc(-c2ccco2)o1 | 5.4 | 98.0 | 4.2 | 14.9 | 0.0
Cc1noc(C)c1NC(=O)N(C)C[C@@H]1Oc2c(NS(C)(=O)=O)cccc2C(=O)N([C@@H](C)CO)C[C@@H]1C | / | / | 17.6 | / | /
CCc1nc2c(OCc3ccccc3C)cccn2c1N(C)C(=O)CC(C)C | -3.4 | 94.0 | / | / | -0.6
Cc1ccccc1Nc1ccc2nonc2c1[N+](=O)[O-] | -3.2 | 100.0 | -1.9 | -13.6 | 0.0
C=CCN1C(=O)/C(=c2\sc3nc(=O)c(Cc4ccc(OC)c(OC)c4)nn3c2=O)c2ccccc21 | -12.1 | 11.0* | 35.7 | / | 0.5

Compound activity as filed in PubChem.
